Screening results as filed in PubChem BioAssay.
Pf growth 96h: P. falciparum growth inhibition at 96 hour, primary screen for plastid delayed-death inhibitors; P. falciparum luciferase reporter growth, 96 h; Potency, µM (doses to about 28.7 µM), actives largely listed as inhibitors; actives 6.9% (n = 320,000); AID 504834
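Erythrocytes infected with luciferase-expressing P. falciparum were dispensed at 2% hematocrit and 0.05% parasitemia (final), then incubated with compounds 96 hours at 37 C in 5% CO2. Luminescence after detection reagent addition reported growth.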
Shiga toxin inh: Shiga toxin inhibition | Vero cells, Shiga toxin protein synthesis inhibition reporter | inhibition, % at 38.7 µM | actives 9.2% (n = 290,000) | AID 2315; in the data active = inhibition mostly above about 28%, no sharp cut-off; inactive = mostly below about 43%
Sm TGR inh: S. mansoni TGR enzyme inhibition. Q962Y6. purified TGR, DTNB reduction, TNB absorbance 405 nm. actives 3% (n = 360,000). Potency, µM (doses to about 114 µM), hits mostly inhibitors; note: nearly all actives have a fitted effect of over 60% in size
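TGR 20 nM + NADPH 100 uM (dispensed conc.), cpd preinc 15 min RT; start with NADPH (500 uM addition) then DTNB (15 mM addition). Kinetic TNB absorbance, 405 nm filter. Four-parameter Hill fit across titration.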
Cycloheximide cs: affects cycloheximide protein synthesis inhibition readout, counter-screen | cell reporter, cycloheximide protein synthesis inhibition counterscreen | max response, % | actives 12% (n = 300,000) | AID 2314; in the data active = max response mostly above about 13%, no sharp cut-off; inactive = mostly below about 14%; note: read at 38.3 µM for the half of the compounds with a filed dose
NS1 inh: inhibitors of influenza NS1 protein function; Potency, µM (series often up to 46.1 µM); actives 0.4% (n = 270,000); AID 2326; calls by dose curve; note: actives are rising curves; nearly all actives have a fitted effect of over 50% in size
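Recovery from NS1-induced slow growth read by OD600 in budding yeast switched to galactose assay medium (pH 6.0, -URA) at 1:100 dilution. Compound 23 nl per well; the matching strain lacking NS1 serves as control.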
Pf growth 48h: inhibits P. falciparum growth in the first generation, 48 h. P. falciparum luciferase growth in erythrocytes, 48 h. AID 504832. Potency, µM (titrated, usually from 28.7 µM), actives largely listed as inhibitors. actives 5.9% (n = 310,000)
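Here the parasites carry a stable luciferase gene and grow inside erythrocytes in Albumax-based RPMI medium with compound for one erythrocytic cycle. Activity is scored as loss of luminescent signal.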
Each line names hits and unclear results; the compound was inactive in the other large screens. A selection: hits, their analogues and other compounds. The true share with any hit is near 21%. Unless noted, calls come from the whole dose curve; as a rule, active = well fitted curve in the direction sought with a large enough effect; inconclusive = small, poorly fitted or top-dose-only effect, or another doubt; inactive = no such curve, though single readings can be large; an effect the other way counts as inactive or inconclusive.

CCSc1nnc(C)c(=O)n1COC(=O)c1ccc(S(=O)(=O)N2CCCC2)cc1	none
O=C(Nc1ccc(Nc2ccncc2)cc1)c1ccc(Nc2ccnc3ccc([N+](=O)[O-])cc23)cc1[N+](=O)[O-]	Pf growth 96h 0.52µM, Sm TGR inh inconclusive, Pf growth 48h 1.5µM
CCc1ccccc1NC(=O)CSc1ncc(S(=O)(=O)c2ccc(C(C)C)cc2)c(N)n1	none (no result: Pf growth 96h, Shiga toxin inh, Cycloheximide cs, NS1 inh, Pf growth 48h)
CCOc1cccc2cc(-c3nc4ccc(C(=O)O)cc4[nH]3)c(=O)oc12	none (no result: Shiga toxin inh, Cycloheximide cs, NS1 inh)
O=C1CCCS(=O)(=O)c2ccccc21	none
Cc1c(Cl)c(S(N)(=O)=O)cc2c1=NC=NS=2(=O)O	none (no result: Pf growth 96h, Shiga toxin inh, Sm TGR inh, Cycloheximide cs, Pf growth 48h)
CCOC(=O)Nc1ccc2c(c1)N(C(=O)N(C)C)c1ccccc1CC2	Pf growth 48h inconclusive
CCOc1ccc(NC(=O)Cn2nnc(C(=O)NCc3cccs3)c2N)cc1	Pf growth 96h inconclusive
Cc1csc2nc(COc3ccc(NC(=O)C(C)C)cc3)cc(=O)n12	none (no result: Pf growth 96h, Shiga toxin inh, Cycloheximide cs, NS1 inh, Pf growth 48h)
COc1ccc(C2C(CC(=O)O)=C(O)C(=O)N2c2ccccc2)cc1 (stereo not drawn)	Pf growth 96h inconclusive, Shiga toxin inh 38, Sm TGR inh inconclusive, Cycloheximide cs 28, NS1 inh inconclusive
CCOC(=O)C(C)n1cnc2c(nnn2-c2ccc(OC)cc2)c1=O (stereo not drawn)	Shiga toxin inh 85.7, Cycloheximide cs 31.6
CNC(=O)c1cc2c(ccc3ccccc32)o1	Shiga toxin inh 81, Cycloheximide cs 33 (no result: Sm TGR inh)
CN(C)c1ccc(S(=O)(=O)N2CCCCC2)cc1NC(=O)CN1C(=O)NC2(CCCC2)C1=O	Pf growth 96h inconclusive, Pf growth 48h 13µM (no result: Shiga toxin inh, Cycloheximide cs, NS1 inh)
CCOC(=O)C(C(=O)Nc1cccc(C)n1)C1CCCCC1 (stereo not drawn)	none (no result: Pf growth 96h, Pf growth 48h)
C=CCNC(=S)NC1CC(C)(C)NC(C)(C)C1	Pf growth 96h 10µM
O=C(NCc1ccc(F)cc1)C1CCCN1C(=O)Nc1cccc(F)c1 (stereo not drawn)	Pf growth 96h inconclusive (no result: Shiga toxin inh)
Cn1nc(C(=O)Nc2nc3ccccc3[nH]2)ccc1=O	Shiga toxin inh 84, Sm TGR inh inconclusive, Cycloheximide cs 46 (no result: NS1 inh)
Cc1cccc(N2CCN(S(=O)(=O)c3cn(C)c(C)n3)CC2)c1C	none (no result: Pf growth 96h, Shiga toxin inh, Cycloheximide cs, NS1 inh, Pf growth 48h)
Cc1ccc(C2NC(=O)c3ccccc3N2)s1 (stereo not drawn)	Pf growth 96h inconclusive, Shiga toxin inh 47.7, Cycloheximide cs 29.6
CCc1cc2c(cc3c(=O)n(CC(=O)N4CCC(C)CC4)nc(CC)n32)s1	none (no result: Pf growth 96h, Shiga toxin inh, Cycloheximide cs, NS1 inh, Pf growth 48h)
CCOC(=O)c1nn(-c2ccc(C)c(C)c2)c(=O)c2c(N)scc12	Pf growth 96h 13µM
c1cncc(-c2nc3ccccc3s2)c1	Shiga toxin inh 111.5, Cycloheximide cs 39.0
COc1ccc(C2=NCN(c3ccc(C)cc3)C(=S)N2)cc1	Cycloheximide cs 36 (no result: Pf growth 48h)
COC(=O)/C(C#N)=C/c1c(N2CCN(Cc3ccc4c(c3)OCO4)CC2)nc2c(C)cccn2c1=O	Pf growth 96h inconclusive, Pf growth 48h inconclusive
COc1ccc2c(CC(=O)NNC(=O)c3cccs3)coc2c1	none (no result: Shiga toxin inh, Cycloheximide cs, NS1 inh)
COc1ccccc1NC(=O)C1=C(C)NC(SCC(=O)c2ccc(C)cc2)=C(C#N)C1c1ccco1 (stereo not drawn)	Sm TGR inh inconclusive (no result: Pf growth 48h)
COc1ccc(C(=O)COC(=O)CCc2ccccc2)cc1	none
Cc1ccc(-c2csc(C(C#N)=C3CCCC3)n2)cc1	Shiga toxin inh 74, Cycloheximide cs 25 (no result: Pf growth 96h)
CC(=O)n1cc([C@H]2C=C(C(=O)N3CCN(Cc4ccc5c(c4)OCO5)CC3)O[C@@H](OCCCCO)C2)c2ccccc21	Pf growth 96h inconclusive, Sm TGR inh inconclusive, Pf growth 48h 0.93µM
CCOC(=O)C1CCN(c2cc3c(cc2NC(=O)c2ccc(F)cc2)n(C)c(=O)n3C)CC1	Pf growth 48h 12µM
CC1(C)CCCC(C)(C)N1CC(O)COCCOc1ccc(Br)cc1 (stereo not drawn)	Pf growth 96h inconclusive, Pf growth 48h 5.9µM
